Measurements reported in PubChem BioAssay (NCI).
Compounds without any hit were thinned out: in the full panel of roughly 83,000, 20% have a hit.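 Note: values are percent growth. 100 is the growth of untreated cells, values between 100 and 0 indicate rising inhibition; between -100 and 0 indicates cell death.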 Values without a mark were called inactive. Activity calls are given as the source filed them. How the source made its calls: active means growth percent below 10; inactive means the rest.

What was measured:
Assay in all cases: NCI-60 one-dose screen, 48 h (100 = growth as untreated, 0 = no growth, -100 = all killed)
Conditions in all cases: 10 µM unless noted
T-47D breast = system: T-47D breast
BT-549 breast = system: BT-549 breast
MDA-MB-435 melanoma = system: MDA-MB-435 melanoma
SW-620 colon = system: SW-620 colon
MCF7 breast = system: MCF7 breast
HCT-116 colon = system: HCT-116 colon
HCC-2998 colon = system: HCC-2998 colon
KM12 colon = system: KM12 colon

| Structure (SMILES) | growth (T-47D breast) | growth (BT-549 breast) | growth (MDA-MB-435 melanoma) | growth (SW-620 colon) | growth (MCF7 breast) | growth (HCT-116 colon) | growth (HCC-2998 colon) | growth (KM12 colon) |
| --- | --- | --- | --- | --- | --- | --- | --- | --- |
| COC1=C(OC)C(=O)C(CCCCCCCCCCO)=C(C)C1=O | 19.3% | 87.4% | -51% (active) | 103% | 30.2% | 52.9% | 115% | 67.5% |
| COc1ccc(S(=O)(=O)N(C)c2oc(-c3ccc(Cl)cc3)nc2C#N)cc1 | 74.5% | 74.7% | -3.32% (active) | 43.3% | 52.5% | 72% | 76.2% |  |
| COc1ccc(C(=O)/C=C/Nc2cc(-c3ccccc3)nn2-c2ccccc2)cc1 | 82% | 103% | 99.2% | 84.2% | 87.9% | 85.9% | 99.4% |  |
| O=C(Nc1ncc(Cc2ccccc2Cl)s1)c1ccc2c(c1)OCCO2 | 33.9% | 18.7% | -19.5% (active) | 31.9% | 12.4% | 7.38% (active) | 19.6% |  |
| c1ccc2[nH]c(-c3ccc(-c4nccc5c4[nH]c4ccccc45)cc3)nc2c1 | 34.4% | 73.7% | 59.7% | 68.5% | 30.4% | 16.3% | 74% | 76.6% |
| CN(C)CCCN(CCC1CCCCC1)CCC1CCCCC1 | -37.6% (active) | 86% | -33.2% (active) | 40.6% | -24.1% (active) | 29% | -88.1% (active) |  |
| COc1ccc(-c2cc(-c3ccc(Cl)cc3)c(C#N)c(=O)n2CCCCC(=O)NO)cc1 | 83.2% | 59.8% | 91.1% | 80% | 76.7% | 62.7% | 84.3% | 86.9% |
| O=C1C=CC2(O)OC(c3ccccc3)CC(=O)C2=C1O (stereo unspecified) | 83.6% | 74% | 87.7% | 102% | 86% | 82.9% | 101% | 15.9% |
| CCOC(=O)c1c(C)c2c(n1Cc1ccccc1)CSc1cc(C#N)c(=O)[nH]c1-2 | 69.2% [100 µM] | 46% [100 µM] | 98.2% [100 µM] | 91.7% [100 µM] | 101% [100 µM] | 59.9% [100 µM] | 99.7% [100 µM] | 67.6% [100 µM] |
| CC1OC(C(=O)N2CCN(CCO)CC2)CC1COC1CCCCC1 (stereo unspecified) | 94.6% [50 µM] | 90.2% [50 µM] | 103% [50 µM] | 101% [50 µM] | 103% [50 µM] | 97% [50 µM] | 109% [50 µM] | 101% [50 µM] |
| CS(=O)(=O)c1ccc(/C(=N/NC(N)=S)c2ccc(F)cc2)cc1 | 88.2% | 102% | 102% | 101% | 89.9% | 95.7% | 104% | 101% |
| COc1cc(C2CC(c3cccc(Nc4ccncc4)c3)=Nc3c(N)ncnc3N2)cc(OC)c1OC (stereo unspecified) | 62.2% | 113% | 69.7% | 90.6% | 57.6% | 87.9% | 95.4% | 69% |
| Cc1cc(N2CCOCC2)nc(N(CCCNc2ccnc3cc(Cl)ccc23)Cc2ccc3c(c2)OCO3)n1 | -45.9% (active) | -38.3% (active) | -45.1% (active) | -3.78% (active) | 3.11% (active) | -76.9% (active) | -58.2% (active) | 0.0851% (active) |
| Cc1ccc(S(=O)(=O)c2nc(-c3ccccc3)oc2S(C)=O)cc1 (stereo unspecified) | -49% (active) | 27.5% | 37% | -55.4% (active) | -20% (active) | -20.3% (active) | 70.5% | 49.8% |
| COC(=O)CCc1c(/C=C2\N=C(c3ccc[nH]3)C=C2OC)[nH]c(C)c1C(=O)OCc1ccccc1 | -2.41% (active) | 1.79% (active) | 2.53% (active) | 3.31% (active) | 7.6% (active) | -9.83% (active) | 22.8% | 10.6% |
